According to PubChem BioAssay (NCATS):
Records with an inconclusive call do not appear. The source made the active and inactive calls. Unless noted, the call rests on the fitted dose curve; in most records, active means well fitted curve in the direction sought with a large enough effect; inconclusive means small, poorly fitted or top-dose-only effect, or another doubt; inactive means no such curve, though single readings can be large; an effect the other way counts as inactive or inconclusive.

Assays:
[1] = biological target: Lysosomal acid glucosylceramidase (Homo sapiens) (UniProt P04062); assay: Glucocerebrosidase-p2 (AID 348; in the data active means potency below about 10 µM; further: potency means the concentration at half of the fitted maximal effect); conditions: purified GBA, blue fluorogenic substrate, 40 min
In short: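 Normal human glucocerebrosidase (0.2 nM) with blue fluorogenic substrate (80 uM final) in citrate/phosphate pH 5.9 with 10mM sodium taurocholate, 0.01% tween-20; 40 min RT, NaOH/glycine stop; fluorescence Ex 365/Em 440; AC50 from a titration from 0.6 nM upwards.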

[2] = AP1 Signaling Pathway (AID 357; active means well fitted curve in either direction with a large enough effect, not every such curve was filed as active;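 further: ME-180 reporter cells stimulated with EGF at its EC50 level; on the % scale 0 is the no-effect control and ±100 the full control effect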); conditions: ME-180 AP-1-bla reporter, EGF-induced, beta-lactamase ratio, 5 h; at 7.69 µM (top of the series) unless noted
In short: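 Titration-series screen for positive or negative modulators of EC50 EGF-induced signaling in ME-180 cells carrying an AP-1-driven beta-lactamase reporter. After 5 hours at 37 degrees Celsius, CCF4 460nm/530nm emission ratio gave %Activity; AC50 values derived.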

[3] = biological target: Cytochrome P450 1A2 (Homo sapiens) (UniProt P05177); assay: p450-cyp1a2 (AID 410; calls by dose curve; further: potency means the concentration at half of the fitted maximal effect;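 on activity change, negative = inhibition: -100% = full effect of reference inhibitor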); conditions: recombinant CYP1A2, luciferin-ME demethylation, luminescence; series mostly up to 57 µM
In short: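 Luminescent demethylation readout: Luciferin-ME (100uM, equal to Km) turned over by 20nM CYP1A2 for 60 min at room temperature after NADPH regeneration addition, following 10 min compound preincubation. Normalization used 57 uM furafylline as full inhibition.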

[4] = NFAT Signaling Pathway (AID 444; active means well fitted curve in either direction with a large enough effect, not every such curve was filed as active;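 further: carbachol stimulus at about its EC50 of 1 µM final; on the % scale 0 is the no-effect control and ±100 the full control effect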); conditions: Jurkat NFAT-bla M1, carbachol, beta-lactamase ratio, 5 h; at 7.69 µM (top of the series) unless noted
In short: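 Read-out: CCF4 FRET ratio (460 nm/530 nm) after 1 h RT dye loading, used for %activity and AC50 from titration series. Cells: Jurkat NFAT-β-lactamase/M1 line, treated with compound plus 1 uM carbachol for 5 h, 37 °C.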

[5] = Stat Signaling Pathway (AID 446; active means well fitted curve in either direction with a large enough effect, not every such curve was filed as active;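 further: ME-180 cervical cancer cells given 40 pM IL-6 alongside compound; SIE-controlled beta-lactamase reporter measured as 460/530 nm FRET emission ratio; on the % scale 0 is the no-effect control and ±100 the full control effect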); conditions: ME-180 (cervical carcinoma) SIE beta-lactamase reporter, IL-6 stimulated, 5 h; at 7.69 µM (top of the series) unless noted
In short: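 Emission at 460 and 530 nm (excitation 405 nm) reports SIE-controlled beta-lactamase in ME-180 cells. Cells received compound with 40 pM IL-6 for 5 hrs at 37 C; data scaled between 300 pM IL-6 and 125 nM JAK-inhibitor controls.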

[6] = biological target: Glucocorticoid receptor (Homo sapiens) (UniProt P04150); assay: GR-GFP Redistribution (AID 450;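 active means compounds whose dose series gives a full or clear partial fitted curve of increased nuclear translocation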; further: potency means the concentration at half of the fitted maximal effect); conditions: U2OS GR-GFP nuclear translocation, laser cytometry, 2 h
[7] = biological target: Glucocorticoid receptor (Homo sapiens) (UniProt P04150); assay: GR-EFC Redistribution (AID 451; calls by dose curve; further: potency means the concentration at half of the fitted maximal effect); conditions: CHO-K1 GR-EFC translocation, beta-gal luminescence, 2 h
In short: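 Translocation of GR-ED fusion to nuclear EA restores b-gal, read by luminescence after 1 h room-temperature detection. Engineered CHO-K1 biosensor cells, 1,000/well, exposed 2 h at 37 C to titrations up to 46 uM final.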

[8] = biological target: Mitogen-activated protein kinase 10 (Mus musculus) (UniProt Q61831); assay: JNK3 AlphaScreen Assay (AID 530; active means well fitted curve in either direction with a large enough effect, not every such curve was filed as active;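 further: kinase came from lysate of stimulated human HepG2 cells; signal reports phosphorylation of biotinylated GST-cJun 1-79 at Ser73 with 10 µM ATP; on the % scale 0 is the no-effect control and ±100 the full control effect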); conditions: JNK3 lysate, c-Jun phosphorylation; series mostly up to 57.1 µM
In short: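 qHTS titrations with 15 min compound pre-incubation before adding ATP (10 uM final). Read-out: AlphaScreen of Ser73-phosphorylated biotin-GST-cJun using HepG2 lysate JNK3 activated by IL-1β and TNFα.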

[9] = biological target: 3',5'-cyclic-AMP phosphodiesterase 4B (Homo sapiens) (UniProt Q07343); assay: qHTS Assay for Inhibitors of PDE-IV (AID 607; active means well fitted activation curve with a large enough effect in the main read-out, with a control signal flat, not every such curve was filed as active; further: % of control where 0% means no effect); conditions: HEK293 ACTOne CNG channel cells, membrane potential fluorescence; series mostly up to 22.9 µM
In short: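 The readout is membrane depolarisation from a cAMP-sensing CNG channel, detected with a potential dye at ex 535/em 590. Cells were HEK293-derived (endogenous PDE-IV) at 1000 cells/well, titrated up to 22.9 uM final.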

[10] = biological target: Cytochrome P450 3A4 (Homo sapiens) (UniProt P08684); assay: qHTS Assay for Activators of Cytochrome P450 3A4 (AID 885); conditions: recombinant CYP3A4, Luciferin-PPXE luminescence, 60 min; series mostly up to 57.1 µM; further: nearly all actives have a fitted effect of over 65% in size
In short: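 Activators are scored by enhanced luminescence from CYP3A4 conversion of luciferin-PPXE (25uM, equal to KM) to luciferin, after 60 min at RT with an NADPH-regenerating system.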

[11] = qHTS Assay for Lipid Storage Modulators (AID 1519; calls by dose curve); conditions: Drosophila S3 cells, BODIPY lipid droplet/cell ratio, laser cytometry, cells loaded with oleic acid; for activity change, negative = inhibition: at 57.5 µM (top of the series)
In short: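 Cells seeded at 5,000 per well were treated with compounds over a concentration series and loaded with oleic acid (400 uM, as added). Lipid droplet fluorescence (488 nm excitation, 500-530 nm channel) was read by laser-scanning cytometry and normalized to 20 uM Triacsin C.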

[12] = biological target: Dual specificity protein kinase CLK4 (Homo sapiens) (UniProt Q9HAZ1); assay: qHTS Assay for Inhibitors of CDC-like Kinase 4 (Kinase-Glo Assay) (AID 1770); conditions: recombinant Clk4, Kinase-Glo ATP depletion luminescence; series mostly up to 66.7 µM; further: nearly all actives have a fitted effect of over 65% in size; further: potency means the concentration at half of the fitted maximal effect
In short: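 Inhibition was judged from remaining ATP, measured by Ultra-Glo luciferase bioluminescence after Clk4 (25 nM) had acted on RS peptide at 1 uM ATP for 4.5 hours, room temperature.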

[13] = biological target: Dual specificity protein kinase CLK4 (Homo sapiens) (UniProt Q9HAZ1); assay: qHTS Assay for Inhibitors of CDC-like Kinase 4 (ADP-Glo Assay) (AID 1771); conditions: recombinant CLK4, ADP-Glo luminescence; series mostly up to 80 µM; further: nearly all actives have a fitted effect of over 70% in size; further: potency means the concentration at half of the fitted maximal effect
In short: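 ADP production was read by ADP-Glo luminescence after residual ATP depletion, following 1 h room-temperature reaction of 25 nM Clk4, 1 uM ATP and 100 uM RS peptide with MgCl2, EGTA, DTT and Triton X-100.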

[14] = biological target: Dual specificity protein kinase CLK4 (Homo sapiens) (UniProt Q9HAZ1); assay: qHTS Assay for Inhibitors of CDC-like Kinase 4 (ADP-FP Assay) (AID 1795); conditions: Transcreener ADP fluorescence polarization; series mostly up to 50 µM; further: nearly all actives have a fitted effect of over 60% in size; further: potency means the concentration at half of the fitted maximal effect
In short: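 Inhibition of ADP formation by 6.25 nM Clk4 is measured using 1 uM ATP and 100 uM RS repeat peptide over one hour. Produced ADP displaces a fluorescent tracer from antibody, lowering polarization.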

[15] = biological target: Ubiquitin carboxyl-terminal hydrolase 1 (Homo sapiens) (UniProt O94782); assay: Inhibitors of USP1/UAF1: Pilot qHTS (AID 504865); conditions: purified USP1/UAF1, Ub-rhodamine cleavage fluorescence; series mostly up to 54.9 µM;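 further: rhodamine fluorescence freed from ubiquitin-rhodamine substrate followed over time; top concentration of the series differs between compounds; on the % scale 0 is the no-effect control and ±100 the full control effect; nearly all actives have a fitted effect of over 35% in size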
In short: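 Kinetic fluorescence assay: 1nM USP1/UAF1, 15 min compound preincubation, then 150nM Ub-Rho; 480/540 nm.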

[16] = Primary qHTS for small molecule stabilizers of the endoplasmic reticulum resident proteome: Secreted ER Calcium Modulated Protein (SERCaMP) assay (AID 1508630); conditions: SH-SY5Y GLuc-SERCaMP (Gaussia luciferase released on ER calcium loss) secretion, thapsigargin, luminescence; series mostly up to 38.4 µM; further: on the % scale 0 is the no-effect control and ±100 the full control effect
In short: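 The SH-SY5Y reporter protocol was run at 3 concentrations up to 38.3 uM (primary) or 11 concentrations (follow-up): 16 h compound, 100 nM thapsigargin for 4 h, then extracellular luciferase luminescence.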

[17] = biological target: Cytochrome P450 2C19 (Homo sapiens) (UniProt P33261); assay: qHTS Assay for Inhibitors and Substrates of Cytochrome P450 2C19 (AID 899); conditions: recombinant CYP2C19, luciferin-H EGE luminescence; series mostly up to 57.1 µM; further: on the % scale 0 is the no-effect control and ±100 the full control effect; nearly all actives have a fitted effect of over 60% in size
In short: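 5nM enzyme + 10uM Luciferin-H EGE (=KM), 50mM KPO4; cpd pin-transferred, 10 min 37C; NADPH regen, 60 min 37C; stopped w/ luciferin detection reagent, 20 min; luminescence. Normalized to 57uM ketoconazole (AC100).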

[18] = measured here: cell count channel max response
[19] = measured here: lipid channel max response

Chain of Ubiquitin carboxyl-terminal hydrolase 1 (Homo sapiens) (O94782 whole entry, looked up): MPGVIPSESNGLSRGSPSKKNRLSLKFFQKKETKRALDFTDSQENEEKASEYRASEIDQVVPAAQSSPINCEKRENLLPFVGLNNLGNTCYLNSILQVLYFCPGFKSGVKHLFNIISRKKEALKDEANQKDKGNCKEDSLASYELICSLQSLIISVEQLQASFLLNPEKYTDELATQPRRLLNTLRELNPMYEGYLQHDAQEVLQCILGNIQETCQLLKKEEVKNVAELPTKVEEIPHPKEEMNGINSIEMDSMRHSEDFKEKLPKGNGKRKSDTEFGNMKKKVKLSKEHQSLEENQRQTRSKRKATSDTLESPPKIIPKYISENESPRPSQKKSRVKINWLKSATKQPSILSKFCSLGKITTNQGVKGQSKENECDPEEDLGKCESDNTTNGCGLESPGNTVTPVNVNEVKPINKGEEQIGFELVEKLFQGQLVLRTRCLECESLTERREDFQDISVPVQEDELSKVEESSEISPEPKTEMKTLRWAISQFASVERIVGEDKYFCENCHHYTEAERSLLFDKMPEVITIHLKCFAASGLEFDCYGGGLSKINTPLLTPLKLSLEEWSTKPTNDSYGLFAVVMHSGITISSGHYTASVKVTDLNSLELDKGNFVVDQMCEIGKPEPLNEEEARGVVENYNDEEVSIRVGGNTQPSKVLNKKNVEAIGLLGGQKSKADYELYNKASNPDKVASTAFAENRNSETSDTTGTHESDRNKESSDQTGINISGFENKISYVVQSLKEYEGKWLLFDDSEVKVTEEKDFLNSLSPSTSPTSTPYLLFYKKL
Chain of Cytochrome P450 1A2 (Homo sapiens) (P05177 whole entry, looked up): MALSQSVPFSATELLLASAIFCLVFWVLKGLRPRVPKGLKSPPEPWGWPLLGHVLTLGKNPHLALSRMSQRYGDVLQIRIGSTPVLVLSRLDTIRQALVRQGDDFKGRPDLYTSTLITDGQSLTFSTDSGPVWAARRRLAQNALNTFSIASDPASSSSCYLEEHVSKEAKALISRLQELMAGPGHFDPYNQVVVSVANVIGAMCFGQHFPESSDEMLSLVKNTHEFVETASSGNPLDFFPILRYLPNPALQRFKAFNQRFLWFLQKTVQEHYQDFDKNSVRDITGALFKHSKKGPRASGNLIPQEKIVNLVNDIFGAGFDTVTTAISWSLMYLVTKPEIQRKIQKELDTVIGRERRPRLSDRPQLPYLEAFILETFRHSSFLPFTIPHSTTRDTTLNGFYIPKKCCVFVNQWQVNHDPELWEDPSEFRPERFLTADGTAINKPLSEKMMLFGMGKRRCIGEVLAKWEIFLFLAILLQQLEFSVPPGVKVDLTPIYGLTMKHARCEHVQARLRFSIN
Chain of Dual specificity protein kinase CLK4 (Homo sapiens) (Q9HAZ1 whole entry, looked up): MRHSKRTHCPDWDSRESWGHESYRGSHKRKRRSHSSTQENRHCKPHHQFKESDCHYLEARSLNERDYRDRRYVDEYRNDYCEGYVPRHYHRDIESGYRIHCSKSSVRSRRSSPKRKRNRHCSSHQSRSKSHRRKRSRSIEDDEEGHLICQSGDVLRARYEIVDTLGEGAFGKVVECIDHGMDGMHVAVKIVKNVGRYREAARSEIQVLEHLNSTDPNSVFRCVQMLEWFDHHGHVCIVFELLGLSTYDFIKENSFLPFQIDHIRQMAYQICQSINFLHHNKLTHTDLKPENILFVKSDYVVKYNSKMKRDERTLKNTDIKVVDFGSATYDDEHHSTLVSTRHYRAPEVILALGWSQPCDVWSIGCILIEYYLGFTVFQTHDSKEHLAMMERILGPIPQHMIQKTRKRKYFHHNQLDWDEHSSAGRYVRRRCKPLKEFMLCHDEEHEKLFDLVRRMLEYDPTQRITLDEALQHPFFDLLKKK
Chain of Glucocorticoid receptor (Homo sapiens) (P04150 whole entry, looked up, the tested form may be a part): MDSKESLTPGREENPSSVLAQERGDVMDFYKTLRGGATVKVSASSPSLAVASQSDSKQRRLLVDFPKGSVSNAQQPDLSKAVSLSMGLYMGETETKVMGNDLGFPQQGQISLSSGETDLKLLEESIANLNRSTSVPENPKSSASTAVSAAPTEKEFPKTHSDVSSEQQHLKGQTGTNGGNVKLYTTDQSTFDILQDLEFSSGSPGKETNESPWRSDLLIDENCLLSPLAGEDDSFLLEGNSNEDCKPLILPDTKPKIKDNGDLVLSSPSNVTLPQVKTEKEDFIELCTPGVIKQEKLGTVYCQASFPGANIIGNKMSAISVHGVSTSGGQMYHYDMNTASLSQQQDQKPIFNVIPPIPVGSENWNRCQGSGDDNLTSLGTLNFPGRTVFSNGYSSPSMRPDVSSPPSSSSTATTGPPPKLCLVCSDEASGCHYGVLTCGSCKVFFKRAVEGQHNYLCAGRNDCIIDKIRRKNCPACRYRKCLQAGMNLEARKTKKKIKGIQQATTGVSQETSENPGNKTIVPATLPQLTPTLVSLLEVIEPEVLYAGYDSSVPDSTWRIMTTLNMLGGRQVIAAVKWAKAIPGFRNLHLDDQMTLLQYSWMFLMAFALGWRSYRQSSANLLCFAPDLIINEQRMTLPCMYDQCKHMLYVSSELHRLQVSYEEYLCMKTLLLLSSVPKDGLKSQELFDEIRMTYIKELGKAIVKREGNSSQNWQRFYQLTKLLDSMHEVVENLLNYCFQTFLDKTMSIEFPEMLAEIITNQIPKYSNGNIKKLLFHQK
Chain of Cytochrome P450 3A4 (Homo sapiens) (P08684 whole entry, looked up): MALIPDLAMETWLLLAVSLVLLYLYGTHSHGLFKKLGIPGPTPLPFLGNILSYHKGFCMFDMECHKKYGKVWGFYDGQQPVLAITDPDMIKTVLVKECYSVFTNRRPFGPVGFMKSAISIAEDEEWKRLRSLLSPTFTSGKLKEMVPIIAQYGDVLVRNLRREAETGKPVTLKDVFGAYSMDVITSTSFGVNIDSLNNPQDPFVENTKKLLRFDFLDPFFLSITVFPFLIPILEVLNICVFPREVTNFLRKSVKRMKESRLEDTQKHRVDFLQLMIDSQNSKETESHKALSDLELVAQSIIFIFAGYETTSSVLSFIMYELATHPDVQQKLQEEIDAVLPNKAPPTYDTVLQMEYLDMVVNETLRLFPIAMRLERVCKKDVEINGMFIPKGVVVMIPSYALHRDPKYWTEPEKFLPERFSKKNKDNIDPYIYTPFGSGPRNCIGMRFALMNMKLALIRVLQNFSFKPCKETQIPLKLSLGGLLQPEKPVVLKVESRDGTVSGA
Chain of 3',5'-cyclic-AMP phosphodiesterase 4B (Homo sapiens) (Q07343 whole entry, looked up): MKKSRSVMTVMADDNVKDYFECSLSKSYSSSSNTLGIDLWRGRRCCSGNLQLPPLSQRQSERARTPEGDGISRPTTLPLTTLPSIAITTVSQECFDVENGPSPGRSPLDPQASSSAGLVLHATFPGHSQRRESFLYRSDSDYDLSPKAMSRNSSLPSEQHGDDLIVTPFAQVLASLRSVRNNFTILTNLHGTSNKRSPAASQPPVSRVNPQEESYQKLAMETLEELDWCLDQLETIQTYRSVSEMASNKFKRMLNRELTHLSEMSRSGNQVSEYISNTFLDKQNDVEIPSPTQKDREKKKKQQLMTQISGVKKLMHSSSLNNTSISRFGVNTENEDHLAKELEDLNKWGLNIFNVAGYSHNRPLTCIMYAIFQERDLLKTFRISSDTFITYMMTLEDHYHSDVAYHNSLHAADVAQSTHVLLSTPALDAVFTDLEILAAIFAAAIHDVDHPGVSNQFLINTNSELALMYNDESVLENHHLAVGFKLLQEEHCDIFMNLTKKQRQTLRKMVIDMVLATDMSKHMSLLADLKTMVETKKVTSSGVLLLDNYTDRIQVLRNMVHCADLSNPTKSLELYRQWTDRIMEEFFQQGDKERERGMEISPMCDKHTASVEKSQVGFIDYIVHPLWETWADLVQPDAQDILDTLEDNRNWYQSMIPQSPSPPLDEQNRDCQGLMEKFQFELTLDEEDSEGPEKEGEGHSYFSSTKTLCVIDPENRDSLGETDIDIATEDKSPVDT
Chain of Lysosomal acid glucosylceramidase (Homo sapiens) (P04062 whole entry, looked up): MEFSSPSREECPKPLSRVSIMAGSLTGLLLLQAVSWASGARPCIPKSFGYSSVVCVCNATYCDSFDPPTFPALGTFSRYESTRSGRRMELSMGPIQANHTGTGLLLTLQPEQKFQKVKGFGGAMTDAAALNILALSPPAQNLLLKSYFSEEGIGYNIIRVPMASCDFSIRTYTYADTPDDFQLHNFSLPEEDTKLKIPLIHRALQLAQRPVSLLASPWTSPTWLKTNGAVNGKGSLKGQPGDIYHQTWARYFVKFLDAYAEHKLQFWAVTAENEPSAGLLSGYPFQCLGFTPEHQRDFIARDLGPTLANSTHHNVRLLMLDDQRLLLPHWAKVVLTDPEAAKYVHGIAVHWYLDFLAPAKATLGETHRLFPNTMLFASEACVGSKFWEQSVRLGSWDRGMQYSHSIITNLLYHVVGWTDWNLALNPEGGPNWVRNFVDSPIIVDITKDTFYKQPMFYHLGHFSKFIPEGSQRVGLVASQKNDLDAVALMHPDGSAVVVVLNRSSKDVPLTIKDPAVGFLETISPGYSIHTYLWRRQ
Chain of Cytochrome P450 2C19 (Homo sapiens) (P33261 whole entry, looked up): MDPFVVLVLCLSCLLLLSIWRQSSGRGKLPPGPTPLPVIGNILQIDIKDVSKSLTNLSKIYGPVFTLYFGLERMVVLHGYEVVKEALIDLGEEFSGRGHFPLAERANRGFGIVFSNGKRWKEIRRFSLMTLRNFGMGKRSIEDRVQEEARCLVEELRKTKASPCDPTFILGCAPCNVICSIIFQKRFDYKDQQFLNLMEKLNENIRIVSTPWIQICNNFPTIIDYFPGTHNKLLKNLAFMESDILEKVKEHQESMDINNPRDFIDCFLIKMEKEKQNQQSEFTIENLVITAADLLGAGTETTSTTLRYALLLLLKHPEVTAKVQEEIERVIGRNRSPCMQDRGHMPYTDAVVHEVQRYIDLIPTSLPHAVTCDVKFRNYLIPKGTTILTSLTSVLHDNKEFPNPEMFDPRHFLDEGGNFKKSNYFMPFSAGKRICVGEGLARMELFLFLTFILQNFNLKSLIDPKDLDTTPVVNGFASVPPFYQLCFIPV

| Structure (SMILES) | Potency [1] | activity change, negative = inhibition [2] | Potency [3] | activity change, negative = inhibition [4] | activity, negative = inhibition [5] | Potency [6] | Potency [7] | outcome [8] | Potency [9] | Potency [10] | activity change, negative = inhibition [11] | max response [11, 18] [%] | max response [11, 19] [%] | Potency [12] | Potency [13] | Potency [14] | Potency [15] | Potency [16] | Potency [17] |
| --- | --- | --- | --- | --- | --- | --- | --- | --- | --- | --- | --- | --- | --- | --- | --- | --- | --- | --- | --- |
| COc1ncc2nc(C)c(=O)n(C3CC3)c2n1 | > 11.4 µM (inactive) | -5.11% (inactive) | 3.98 µM (active) | -4.48% (inactive) | -11.2% (inactive) | > 9.22 µM (inactive) | > 46 µM (inactive) | inactive | inactive | inactive | 4.19% (inactive) | 28.7 | 29.7 | inactive | inactive | inactive | inactive | inactive |  |
| Cc1cnc(CNc2ncncc2-c2c(C)noc2C)cn1 | > 11.4 µM (inactive) | 5.13% (inactive) | inactive | 1.67% (inactive) | -8% (inactive) | > 46 µM (inactive) | > 46 µM (inactive) | inactive | inactive | inactive | 5.43% (inactive) | 31 | 35 | inactive | inactive | inactive | inactive | inactive |  |
| CN(C)Cc1ccccc1-c1nc(N(C)C)c2ccccc2n1 | > 11.4 µM (inactive) | 19.8% (inactive) | 1.26 µM (active) | 13.2% (inactive) | 28.7% (inactive) | > 46 µM (inactive) | > 46 µM (inactive) | inactive |  |  | -2.91% (inactive) | 9.81 | 6.7 | inactive | inactive | inactive | inactive | inactive |  |
| CN(Cc1ccco1)c1cc(-c2ccoc2)ncn1 | > 11.4 µM (inactive) | -1.97% (inactive) | inactive | -2.33% (inactive) | 18.1% (inactive) |  | > 46 µM (inactive) | inactive | inactive |  | 6.03% (inactive) | 18 | 23.3 | inactive | inactive | inactive | inactive | inactive |  |
| Cc1noc(C)c1-c1cc(NCc2cccs2)ncn1 | > 11.4 µM (inactive) | 17% (inactive) | 0.794 µM (active) | -7.58% (inactive) | 7.7% (inactive) | > 46 µM (inactive) | > 46 µM (inactive) | inactive | inactive | inactive | 5.54% (inactive) | 20.5 | 27.7 | 11.2 µM (active) | 10 µM (active) | 14.1 µM (active) | inactive | inactive | inactive |
| N#CCCn1c(=O)c(-c2cccc(C#N)c2)nc2cnc(N3CCOCC3)nc21 | > 11.4 µM (inactive) | 2.97% (inactive) | 15.8 µM (active) | 6.22% (inactive) | 11.4% (inactive) | > 9.22 µM (inactive) | > 46 µM (inactive) | inactive | inactive | inactive | -2% (inactive) | 13.8 | 7.79 | inactive | inactive | inactive | inactive | inactive |  |
